Assay results: the supplement of paper PMC12024424
Structures can show the parent of a compound that is named as a salt.

Assays:
[1] = tested on: Staphylococcus aureus Sa2 (MRSA, cystic fibrosis isolate); assay: growth reduction vs untreated control (OD550); higher = stronger antibacterial activity; conditions: 0.1 mM; 24 h
Experimental: (§1)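 Single-dose screen of the MedChem Express Drug Repurposing Library (0.1 mM, 1% DMSO) against planktonic MRSA S. aureus Sa2 (CF isolate) in TSB in 96-well plates, 37 °C aerobic, 24 h. Assays were run in triplicate and repeated twice.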

[2] = tested on: Staphylococcus aureus Sa2 (MRSA, cystic fibrosis isolate); assay: growth reduction vs untreated control (viable cell count); higher = stronger antibacterial activity; extreme values may be limits of the assay; conditions: 0.1 mM; 24 h
Experimental: as §1

Row | SMILES | growth reduction [1] [%] | growth reduction [2] [%]
1 | CC[C@@]1(O)C[C@H](O[C@H]2C[C@H](N(C)C)[C@H](O[C@H]3C[C@H](O)[C@H](O[C@H]4CCC(=O)[C@H](C)O4)[C@H](C)O3)[C@H](C)O2)c2c(cc3c(c2O)C(=O)c2c(O)cccc2C3=O)[C@H]1C(=O)OC [Aclacinomycin A hydrochloride] | 100 | 100
2 | CC1(C)CC[C@]2(NC(=O)C(C)(F)F)CC[C@]3(C)[C@H](C(=O)C=C4[C@@]5(C)C=C(C#N)C(=O)C(C)(C)[C@@H]5CC[C@]43C)[C@@H]2C1 [Omaveloxolone] | 100 | 100
3 | CCc1cc(F)c2nc(N3CCC(NC4CCOCC4)CC3)c(-c3nc(C)no3)c(C)c2c1 | 100 | 93
4 | Clc1ccc(COC(Cn2ccnc2)c2ccc(Cl)cc2Cl)cc1 (centres undefined) [Econazole (nitrate)] | 100 | 100
5 | CS(=O)(=O)c1ccc([C@@H](O)[C@@H](CF)NC(=O)C(Cl)Cl)cc1 [Florfenicol] | 100 | 100
6 | c1ccc(-c2ccc(C(c3ccccc3)n3ccnc3)cc2)cc1 (centres undefined) [Bifonazole] | 100 | 100
7 | Cn1cnc([N+](=O)[O-])c1C[N+](C)(C)C/C=C/C(=O)Nc1cc2c(Nc3ccc(Cl)c(Br)c3)ncnc2cn1 [Tarloxotinib (bromide)] | 99.6 | 100
8 | COc1ccc(CN2CCN(C(c3ccc(F)cc3)c3ccc(F)cc3)CC2)c(OC)c1OC [Lomerizine dihydrochloride] | 100 | 98
9 | CCOC(=O)N1CCC(=C2c3ccc(Cl)cc3CCc3cccnc32)CC1 [Loratadine] | 100 | 100
10 | O=c1[nH]c(=O)n([C@H]2C[C@H](O)[C@@H](CO)O2)cc1F [Floxuridine] | 100 | 100
11 | Fc1ccc2c(CCNCc3cccc(OCC(F)(F)C(F)F)c3)c[nH]c2c1 [Idalopirdine Hydrochloride] | 100 | 100
12 | Cc1cc(OCCCS(C)(=O)=O)cc(C)c1-c1cccc(COc2ccc3c(c2)OC[C@H]3CC(=O)O)c1 [Fasiglifam] | 100 | 100
13 | CSc1ccc(OCc2ncc([N+](=O)[O-])n2C)cc1 [Fexinidazole] | 98.5 | 93
14 | Cc1cc(Nc2ncc(Cl)c(Nc3ccccc3S(=O)(=O)C(C)C)n2)c(OC(C)C)cc1C1CCNCC1 [Ceritinib] | 100 | 100
15 | OCCN1CCN(CCCN2c3ccccc3Sc3ccc(Cl)cc32)CC1 [Perphenazine] | 100 | 100
16 | Cc1cc(Nc2ncnc3ccc(NC4=NC(C)(C)CO4)cc23)ccc1Oc1ccn2ncnc2c1 [Tucatinib] | 91.9 | 92
17 | COCc1c(C(C)C)nc(C(C)C)c(/C=C/[C@@H](O)C[C@@H](O)CC(=O)O)c1-c1ccc(F)cc1 [Cerivastatin (sodium)] | 93.6 | 99
18 | CN[C@H]1CN(c2ccc3c(=O)c(C(=O)O)cn(-c4nccs4)c3n2)C[C@@H]1OC [Voreloxin (Hydrochloride)] | 100 | 100
19 | CN1CC[C@@H](NC(=O)Nc2ccc(C#N)cc2)C[C@@H]1c1nc2ccccc2[nH]1 [Glasdegib] | 100 | 98
20 | Cc1ccc(C(=O)c2cc(O)c(O)c([N+](=O)[O-])c2)cc1 [Tolcapone] | 100 | 100
21 | COc1cc(NS(C)(=O)=O)ccc1Nc1c2ccccc2nc2ccccc12 [Amsacrine (hydrochloride)] | 93.4 | 100

Row | SMILES | growth reduction [1] [%] | growth reduction [2] [%]
22 | CC(=O)OCC(=O)[C@@]1(O)CC[C@H]2[C@@H]3CCC4=CC(=O)C=C[C@]4(C)[C@H]3C(=O)C[C@@]21C [Prednisone acetate] | 97.7 | 100
23 | CCN(CC)CCN(Cc1ccc(-c2ccc(C(F)(F)F)cc2)cc1)C(=O)Cn1c(SCc2ccc(F)cc2)nc(=O)c2c1CCC2 [Darapladib] | 100 | 100
24 | COc1cc(/C=C/c2ccc(O)cc2)cc(OC)c1 [Pterostilbene] | 99.9 | 100
25 | CC(C)=CCC/C(C)=C/CC/C(C)=C/CSc1ccccc1C(=O)O [Salirasib] | 100 | 100
26 | COc1cc2ncnc(Nc3ccc(F)c(Cl)c3)c2cc1NC(=O)/C=C/CN1CCCCC1 [Dacomitinib] | 100 | 100
27 | COC(=O)/C=C/C(=O)OCCN1C(=O)CCC1=O [Diroximel fumarate] | 100 | 100
28 | O=C(O)Cc1ccc(Cc2cc(-c3cccc(Cl)c3)nc(C(F)(F)F)c2)cc1 | 100 | 100
29 | Oc1c(I)cc(Cl)c2cccnc12 [Clioquinol] | 100 | 100
30 | Clc1ccc(CSC(Cn2ccnc2)c2ccc(Cl)cc2Cl)cc1 (centres undefined) [Sulconazole (mononitrate)] | 100 | 100
31 | CC(O)c1cc(C(=O)N[C@@H](C)Cn2ccc(-c3ccc(C#N)c(Cl)c3)n2)n[nH]1 (some centres undefined) [Darolutamide] | 100 | 100
32 | CC1(C)CC=C(c2nc(C3CC(C)(C)OC(C)(C)C3)ccc2NC(=O)c2nc(C#N)c[nH]2)CC1 [Edicotinib] | 99.3 | 100
33 | Nc1ccn([C@@H]2O[C@H](CO)[C@@H](O)C2(F)F)c(=O)n1 [Gemcitabine (hydrochloride)] | 100 | 100
34 | CC(C)(C)OC(=O)N[C@H]1CCCCC/C=C\[C@@H]2C[C@@]2(C(=O)NS(=O)(=O)C2CC2)NC(=O)[C@@H]2C[C@@H](OC(=O)N3Cc4cccc(F)c4C3)CN2C1=O [Danoprevir] | 99.9 | 100
35 | Cc1ccc(Cl)c(Nc2ccccc2C(=O)O)c1Cl [Meclofenamate (sodium)] | 97.2 | 99
36 | Cc1ccc(Sc2ccccc2N2CCNCC2)c(C)c1 [Vortioxetine] | 100 | 100
37 | O=C(Nc1ccc(F)cc1)c1cnc(SCc2cc(OC(F)(F)F)ccc2B(O)O)nc1 | 100 | 100
38 | C=CC(=O)Nc1cc(Nc2nccc(-c3cn(C)c4ccccc34)n2)c(OC)cc1N(C)CCN(C)C [Osimertinib mesylate] | 100 | 100
39 | Cc1ccc(-n2[nH]c(C)c(N=Nc3cccc(-c4cccc(C(=O)O)c4)c3O)c2=O)cc1C [Eltrombopag] | 96.5 | 100
40 | CC(=O)O[C@]1(C(C)=O)CC[C@H]2[C@@H]3C=C(C)C4=CC(=O)CC[C@]4(C)[C@H]3CC[C@@]21C [Megestrol acetate] | 100 | 91
41 | NC1=NCC2c3ccccc3Cc3ccccc3N12 (centres undefined) [Epinastine] | 100 | 100
42 | CCCCCCCCc1ccc(CCC(N)(CO)CO)cc1 [Fingolimod] | 100 | 100

Row | SMILES | growth reduction [1] [%] | growth reduction [2] [%]
43 | Cc1ccc(Sc2ccccc2N2CCNCC2)c(C)c1 [Vortioxetine (hydrobromide)] | 100 | 100
44 | CC(=O)[C@]1(O)Cc2c(O)c3c(c(O)c2[C@@H](O[C@H]2C[C@H](N)[C@H](O)[C@H](C)O2)C1)C(=O)c1ccccc1C3=O [Idarubicin (hydrochloride)] | 98.1 | 100
45 | Cc1cccc(/C=N/Nc2cc(N3CCOCC3)nc(OCCc3ccccn3)n2)c1 [Apilimod] | 100 | 93
46 | O=C(O)Cc1ccccc1Nc1c(Cl)cccc1Cl [Diclofenac] | 100 | 100
47 | O=c1[nH]cc(F)c(=O)[nH]1 [5-Fluorouracil] | 97.1 | 100
48 | O=C(Nc1ccc([N+](=O)[O-])cc1Cl)c1cc(Cl)ccc1O [Niclosamide] | 99.8 | 100
49 | Nc1ccn([C@@H]2O[C@H](CO)[C@@H](O)C2(F)F)c(=O)n1 [Gemcitabine] | 100 | 100
50 | CC(C)/N=c1\cc2n(-c3ccc(Cl)cc3)c3ccccc3nc-2cc1Nc1ccc(Cl)cc1 [Clofazimine] | 100 | 100
51 | Oc1c(Cl)cc(Cl)cc1Sc1cc(Cl)cc(Cl)c1O [Bithionol] | 99.2 | 100
52 | CCCCc1oc2ccc(NS(C)(=O)=O)cc2c1C(=O)c1ccc(OCCCN(CCCC)CCCC)cc1 [Dronedarone (Hydrochloride)] | 92.6 | 100
53 | O=C(NCc1c(F)cc(F)cc1F)c1cn2c(c(O)c1=O)C(=O)N1[C@H]3CC[C@H](C3)O[C@@H]1C2 [Bictegravir] | 100 | 100
54 | CC(C)N(CCCCOCC(=O)NS(C)(=O)=O)c1cnc(-c2ccccc2)c(-c2ccccc2)n1 [Selexipag] | 100 | 100
55 | CC(C)(C)c1cc(C(C)(C)C)c(NC(=O)c2c[nH]c3ccccc3c2=O)cc1O [Ivacaftor] | 95.3 | 99
56 | COc1cccc2c1C(=O)c1c(O)c3c(c(O)c1C2=O)C[C@@](O)(C(=O)CO)C[C@@H]3O[C@H]1C[C@H](N)[C@H](O)[C@H](C)O1 [Doxorubicin (hydrochloride)] | 96.1 | 100
57 | CC(=O)OC[C@H]1O[C@@H]([S-])[C@H](OC(C)=O)[C@@H](OC(C)=O)[C@@H]1OC(C)=O.CCP(CC)CC.[Au+] [Auranofin] | 99.9 | 100
58 | Cn1ncc(Cl)c1-c1cc(C(=O)N[C@H](CN)Cc2cccc(F)c2)sc1Cl [Afuresertib] | 100 | 100
59 | Cc1ccc([C@@H]2O[C@H](CO)[C@@H](O)[C@H](O)[C@H]2O)cc1Cc1ccc(-c2ccc(F)cc2)s1 [Canagliflozin] | 100 | 100
60 | Cc1cc(O[C@@H](CCC(F)(F)F)c2ccc(C(=O)NCCC(=O)O)cc2)cc(C)c1-c1ccc(C(C)(C)C)cc1 [Adomeglivant] | 100 | 100
61 | Cc1cc(C)cc([C@@H]2CCCN2Cc2ccc(Oc3ccc(C(N)=O)cc3F)cc2)c1 [Aticaprant] | 100 | 100
62 | CCN(CC)CCOc1ccc(/C(=C(/Cl)c2ccccc2)c2ccccc2)cc1 [Enclomiphene (citrate)] | 100 | 100
